PriA SSB inh – K. pneumoniae PriA-SSBct interaction inhibition; AID 1272365; inhibition, % at 33 µM; actives 0.6% (n = 430,000); AlphaScreen SSBct-PriA binding, biotinylated peptide; in the data active = inhibition mostly above about 37%, no sharp cut-off; inactive = mostly below about 20%;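 also: plate controls were negative control peptide for no effect and reference peptide for full effect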
TcdB GH inh – blocks C. difficile toxin B glycohydrolase activity; actives 0.24% (n = 350,000); TcdB glycohydrolase enzymatic assay, plate reader; inhibition, % at 9.99 µM; in the data active = inhibition above about 10%
SARS 3CLpro inh – SARS-CoV 3CLpro protease inhibition | recombinant SARS-CoV 3CLpro, quenched FRET peptide cleavage | P0C6X7 | inhibition, % at 6 µM | actives 0.14% (n = 290,000); in the data active = inhibition above about 12%
DUSP3 inh – DUSP3 (human) phosphatase inhibition; P51452; recombinant VHR phosphatase, pNPP absorbance; inhibition, % at 13.3 µM; actives 0.52% (n = 290,000); AID 1654; in the data active = inhibition above about 50%
CCHFV vOTU inh – blocks the CCHF virus ovarian tumor domain protease; AID 651958; actives 0.55% (n = 370,000); inhibition, % at 11.5 µM; CCHFV vOTU protease, Pep-AMC fluorescence; in the data active = inhibition above about 30%; also: 0% = vehicle wells with enzyme and 100% = no enzyme wells
Vc quorum ag – quorum light induction in luxS cqsA deficient V. cholerae; AID 588436; actives 0.16% (n = 350,000); V. cholerae BH1578 lux reporter, luminescence, 6 h; activation, % at 18.7 µM; in the data active = activation mostly above about 9.7%, no sharp cut-off
* hit, by the source's call; ! = a repeat was not active. This is a sample that favours compounds with a hit; in the whole collection about 1.3% have one here.

Results for Cc1[nH]c(=O)n(C)c(=O)c1CCc1nnc(SCc2ccc(Cl)cc2)o1 ?
PriA SSB inh: -1

What do the screens show for `COc1ccc(NC(=O)CSc2nncn2C)cc1OC`?
PriA SSB inh: -8; SARS 3CLpro inh: 1; DUSP3 inh: -5; CCHFV vOTU inh: -4; Vc quorum ag: 17*

What do the screens show for `COc1cccc(C(=O)Cn2c(=O)n(CCC(=O)NCC3CCCO3)c(=O)c3cc(OC)c(OC)cc32)c1` (stereo not drawn)?
PriA SSB inh: -21; TcdB GH inh: 1; SARS 3CLpro inh: -7; DUSP3 inh: 15; CCHFV vOTU inh: 0; Vc quorum ag: inactive

What do the screens show for `Cc1ccc(C)c(C(O)=C2C(=O)C(=O)N(CCN3CCOCC3)C2c2ccccc2F)c1` (stereo not drawn)?
PriA SSB inh: 48*

What do the screens show for `COc1cccc(CNCc2ccc(OC)cc2OC)c1`?
PriA SSB inh: -11; TcdB GH inh: -4; SARS 3CLpro inh: -1; DUSP3 inh: 56*; CCHFV vOTU inh: 5; Vc quorum ag: inactive

What do the screens show for `COc1ccc(Cl)cc1NC(=O)C(=O)NCC1CCN(c2ccccn2)CC1`?
PriA SSB inh: -30

Results for O=C(CN1CCN(Cc2nc(-c3ccco3)cs2)CC1)NCc1ccccc1 ?
PriA SSB inh: -2

How did CC1(C)CC(=O)C2=C(C1)NC(=O)CC2c1ccc(F)cc1 (stereo not drawn) do in these assays?
PriA SSB inh: -21; SARS 3CLpro inh: 1; DUSP3 inh: 36; CCHFV vOTU inh: 1; Vc quorum ag: 30*

What do the screens show for `O=C(Nc1nc(-c2ccccn2)cs1)c1ccc(C(F)(F)F)cc1`?
PriA SSB inh: 31

Results for COc1ccccc1-n1cnc2cc(NS(=O)(=O)c3ccc(Br)cc3)ccc21 ?
PriA SSB inh: 41*; TcdB GH inh: 1; SARS 3CLpro inh: 2; DUSP3 inh: 24; CCHFV vOTU inh: 8; Vc quorum ag: 0

Results for CC(C)c1nnc(NC(=O)CCC(=O)NCc2ccccc2Cl)s1 ?
PriA SSB inh: 1; TcdB GH inh: 2; SARS 3CLpro inh: -4; DUSP3 inh: 2; CCHFV vOTU inh: 3; Vc quorum ag: inactive

Results for CCCNC(=O)C1CCN(c2ccc(S(=O)(=O)N3CCOCC3)cc2Cl)CC1 ?
PriA SSB inh: 2; TcdB GH inh: 1; SARS 3CLpro inh: 4; DUSP3 inh: 57*; CCHFV vOTU inh: 14; Vc quorum ag: inactive

Results for Cc1cccc(Nc2nc(Cl)ncc2F)c1C ?
PriA SSB inh: 1; TcdB GH inh: 1; SARS 3CLpro inh: -2; DUSP3 inh: 60*; CCHFV vOTU inh: -7; Vc quorum ag: -1

What do the screens show for `CC(=O)NC(Cc1cc(C)ccc1C)C(=O)N1CCN(C(=O)c2ccc([N+](=O)[O-])cc2)CC1` (stereo not drawn)?
PriA SSB inh: 8; TcdB GH inh: 0; SARS 3CLpro inh: 1; DUSP3 inh: 54*; CCHFV vOTU inh: 7; Vc quorum ag: -1

What do the screens show for `CCC1CCc2c(sc3c2C(=O)NC(c2ccccn2)N3)C1` (stereo not drawn)?
PriA SSB inh: 45

What do the screens show for `O=C(O)c1ccccc1C(=O)NCC1CCCO1` (stereo not drawn)?
PriA SSB inh: -2

What do the screens show for `COc1cnc(-c2ccccn2)nc1Oc1ccccc1Cl`?
PriA SSB inh: 2; SARS 3CLpro inh: 4; DUSP3 inh: -5; CCHFV vOTU inh: 2

Results for CC(=O)Nc1cnc(-c2ccccc2O)cn1 ?
TcdB GH inh: 12*; CCHFV vOTU inh: 8; Vc quorum ag: -2

Results for CCOc1ccc(Oc2ccc(S(=O)(=O)N3CCOCC3)cc2N)cc1 ?
PriA SSB inh: -6; TcdB GH inh: 0; SARS 3CLpro inh: 2; DUSP3 inh: -8; CCHFV vOTU inh: 16; Vc quorum ag: -2

What do the screens show for `CCN(Cc1ccccc1)S(=O)(=O)c1ccc(C(=O)N(CCCN(C)C)c2nc3ccc(F)cc3s2)cc1`?
PriA SSB inh: 37*!; TcdB GH inh: 1; SARS 3CLpro inh: 4; DUSP3 inh: 2; CCHFV vOTU inh: 6; Vc quorum ag: inactive

What do the screens show for `Nc1c(Cl)ncnc1NN=Cc1ccccn1`?
PriA SSB inh: 110*

How did CC(NCc1cccc(Cl)c1Cl)C(O)c1ccccc1 (stereo not drawn) do in these assays?
PriA SSB inh: 116*; SARS 3CLpro inh: 3; DUSP3 inh: 1; CCHFV vOTU inh: -1; Vc quorum ag: inactive

Results for CC12CC(c3ccccc3O1)C(/C(N)=N/NC(=O)c1ccc(F)cc1)C(=O)N2 (stereo not drawn) ?
TcdB GH inh: 1; SARS 3CLpro inh: -2; DUSP3 inh: -8; CCHFV vOTU inh: 9; Vc quorum ag: 0

What do the screens show for `Cc1ccc(C)c(S(=O)(=O)N2CCN(Cc3cc4c(cc3O)OCO4)CC2)c1`?
PriA SSB inh: 41*; TcdB GH inh: 0; CCHFV vOTU inh: 7; Vc quorum ag: inactive

What do the screens show for `CSC1CC2CCC(C1)N2C(=O)c1ccc(-c2cccs2)cc1` (stereo not drawn)?
PriA SSB inh: 12

How did O=C(Nc1nc(-c2ccccn2)cs1)c1cc(Cl)ccc1Cl do in these assays?
PriA SSB inh: 86*

Results for CCN(Cc1ccccc1)S(=O)(=O)c1ccc(C(=O)N(CCCN(C)C)c2nc3cc4c(cc3s2)OCCO4)cc1 ?
PriA SSB inh: 47*; TcdB GH inh: 1; CCHFV vOTU inh: 21; Vc quorum ag: -1

What do the screens show for `CN1CCN(c2oc(COc3ccc(-c4ccccc4)cc3)nc2C#N)CC1`?
PriA SSB inh: 60*; SARS 3CLpro inh: 4; DUSP3 inh: 10; CCHFV vOTU inh: 3; Vc quorum ag: inactive

Results for COc1ccc(-c2cc(C(=O)NCc3cccs3)c3c(C)nn([C@H]4CCS(=O)(=O)C4)c3n2)cc1 ?
PriA SSB inh: 3

How did CCCN1CCCc2cc(CCNC(=O)C(=O)NCc3ccc(OC)cc3)ccc21 do in these assays?
PriA SSB inh: 49

How did Cc1c(C(=O)N2CCCC2)oc2ccc(Br)cc12 do in these assays?
PriA SSB inh: 0; TcdB GH inh: 1; SARS 3CLpro inh: -3; DUSP3 inh: 53*; CCHFV vOTU inh: 8; Vc quorum ag: inactive

Results for CCN1CCN(C(c2ccccc2)c2nnnn2Cc2ccc3c(c2)OCO3)CC1 (stereo not drawn) ?
PriA SSB inh: -10; TcdB GH inh: 1; SARS 3CLpro inh: -3; DUSP3 inh: 52*; CCHFV vOTU inh: 8; Vc quorum ag: -1

Results for COc1cc([N+](=O)[O-])ccc1NC(=O)Oc1ccc(NC(C)=O)cc1 ?
PriA SSB inh: 18; TcdB GH inh: 10*; SARS 3CLpro inh: -4; DUSP3 inh: 5; CCHFV vOTU inh: -2; Vc quorum ag: -1

What do the screens show for `CCOC(=O)c1ccc(NC(=O)c2sc3nc(C)ccc3c2N)cc1`?
PriA SSB inh: -24

What do the screens show for `OCC(CO)(CO)N=Cc1c(O)ccc2ccccc12`?
PriA SSB inh: 5; SARS 3CLpro inh: 4; DUSP3 inh: 19; CCHFV vOTU inh: 18; Vc quorum ag: 0

Screening results (PubChem)
